According to PubChem BioAssay (NCATS):
Inconclusive results are not listed. Activity calls are given as the source filed them. Calls follow the shape of the dose curve; as a rule, active = well fitted curve in the direction sought with a large enough effect; inconclusive = small, poorly fitted or top-dose-only effect, or another doubt; inactive = no such curve, though single readings can be large; an effect the other way counts as inactive or inconclusive.

What was measured:
[1] = target: Cellular tumor antigen p53 (Homo sapiens) (UniProt P04637); experiment: Primary qHTS for small molecule compounds that upregulate eGFP-tagged delta133p53alpha (in N-terminal) cells. (AID 2060322); conditions: NCI-H358 eGFP-delta133p53alpha fluorescence, 24 h; activation: active compounds read high;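 also: cells pre-induced with doxycycline then dosed without doxycycline; series mostly up to about 56 µM; 0% = DMSO vehicle and 100% = reference activator; nearly all actives have a fitted effect of over 75% in size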
Method in brief: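 NCI-H358 cells pre-induced 24 h with 10 ng/ml doxycycline for eGFP-delta133p53alpha, plated dox-free and exposed 24 h at 37C to titrated compounds. Fixed, Hoechst-stained; gated GFP peak intensity by laser scanning cytometry, normalized to DMSO (0%) and 57.5 uM 5-azacytidine (100%).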

[2] = target: Aldehyde dehydrogenase, mitochondrial (Homo sapiens) (UniProt P05091); experiment: qHTS for Inhibitors of the Aldehyde Dehydrogenase Family (ALDH2) Primary screen (AID 2061308);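 also: plate controls were vehicle for no effect and reference inhibitor for full effect; nearly all actives have a fitted effect of over 55% in size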
[3] = target: Retinaldehyde dehydrogenase 3 (Homo sapiens) (UniProt P47895); experiment: qHTS for Inhibitors of the Aldehyde Dehydrogenase Family (ALDH1A3) Primary screen (AID 2061315);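 also: plate controls were DMSO vehicle for no effect and reference inhibitor for full effect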

Chain of Cellular tumor antigen p53 (Homo sapiens) (P04637 whole entry, looked up): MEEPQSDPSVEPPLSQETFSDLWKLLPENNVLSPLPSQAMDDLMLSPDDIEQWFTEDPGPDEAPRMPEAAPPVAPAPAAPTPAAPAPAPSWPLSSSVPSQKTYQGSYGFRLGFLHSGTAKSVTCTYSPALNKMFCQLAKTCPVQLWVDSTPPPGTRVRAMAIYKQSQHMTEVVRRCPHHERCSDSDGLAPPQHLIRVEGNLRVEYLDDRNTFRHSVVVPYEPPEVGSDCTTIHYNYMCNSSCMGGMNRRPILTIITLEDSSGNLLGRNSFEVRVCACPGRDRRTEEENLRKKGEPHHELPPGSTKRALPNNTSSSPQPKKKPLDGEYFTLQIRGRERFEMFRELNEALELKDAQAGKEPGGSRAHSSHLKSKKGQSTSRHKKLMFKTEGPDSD

CC(C)C(NC(=O)c1ccc(O)cc1)C(=O)N1CCCC1C(=O)Nc1c(O)cccc1C(=O)O (configuration not stated)
inactive: activation [1] -0.763% | Potency [2] | Potency [3]

Nc1nc2c(nc(Sc3ccc(Cl)cc3)n2[C@@H]2O[C@@H]3COP(=O)(O)O[C@H]3[C@H]2O)c(=O)[nH]1
inactive: activation [1] 1% | Potency [2] | Potency [3]

CC12CCC(C(OC3OC(COC4OCC(O)(CO)C4O)C(O)C(O)C3O)C1)C(C)(C)O2 (configuration not stated)
inactive: activation [1] -13.4% | Potency [2] | Potency [3]

CC(C)c1c(O)ccc2c1CC[C@H]1C(C)(C)CCC[C@]21C
inactive: activation [1] 25.9% | Potency [2] | Potency [3]
